Activity calls are given as the source filed them. The calls were made as follows: active = hit-call score of the fitted dose curve at least 0.9, where 1 is the maximum; inactive = score below 0.9.
What was measured:
[1] = ATG_GRE_CIS: Attagene CIS-FACTORIAL HepG2 Assay for human Glucocorticoid Response Elements (GRE) (AID 2282947); conditions: HepG2 GRE cis-reporter, Attagene multiplex mRNA; actives raise or lower the signal
In short: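 HepG2, transient cis-reporter transfection, 24 h. Reporter mRNA: RT-PCR then CE, fluorescence. Fit both directions vs DMSO.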

[2] = ATG_ISRE_CIS: Attagene CIS-FACTORIAL HepG2 Assay for human Interferon Regulatory Factor 1 (IRF1) binding to an Interferon-Stimulated Response Element (ISRE) (AID 2282948); conditions: HepG2 ISRE cis-reporter (Attagene), mRNA transcription readout; actives raise or lower the signal
In short: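 Read-out: fluorescent RT-PCR products resolved by capillary electrophoresis, reporting endogenous transcription factor activity via ISRE-driven reporter mRNA in transfected HepG2 cells dosed for 24 h; gain or loss fitted relative to DMSO.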

[3] = ATG_M_32_CIS: Attagene CIS-FACTORIAL HepG2 Assay for M32 Transcription Factor (Internal Marker) (AID 2282949); conditions: HepG2 Attagene cis-factorial M32 reporter, mRNA; actives raise or lower the signal;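 also: background control marker of the multiplexed CIS panel rather than a real target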
In short: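 Using DMSO as baseline, bidirectional curve fits were applied to reporter mRNA signals. These came from transiently transfected HepG2 cells exposed for 24 h, with RNA analysed by RT-PCR, FAM primer extension, HpaI digestion and CE.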

[4] = ATG_M_06_CIS: Attagene CIS-FACTORIAL HepG2 Assay for M06 Transcription Factor (Internal Marker) (AID 2282950); conditions: HepG2 Attagene CIS-FACTORIAL M06 internal marker reporter; actives raise or lower the signal
In short: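 Serves as a background control readout. Transfected HepG2 exposed to compounds for 24 h, then reporter transcripts quantified by fluorescent RT-PCR and capillary electrophoresis. Both directions fitted against DMSO baseline.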

[5] = molecular target: Hypoxia-inducible factor 1-alpha (Homo sapiens) (UniProt Q16665); experiment: ATG_HIF1a_CIS: Attagene CIS-FACTORIAL HepG2 Assay for human Hypoxia Inducible Factor 1 (HIF1A) (AID 2282951); conditions: HepG2 Attagene cis-factorial HIF1a reporter transcription; actives raise or lower the signal
In short: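 Cis-element reporter constructs were transiently transfected into HepG2 cells, which were treated for 24 h; reporter RNA was reverse-transcribed, amplified, labelled and resolved by capillary electrophoresis.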

[6] = molecular target: Heat shock factor protein 1 (Homo sapiens) (UniProt Q00613); experiment: ATG_HSE_CIS: Attagene CIS-FACTORIAL HepG2 Assay for human Heat Shock Transcription Factor 1 (HSE) (AID 2282953); conditions: HepG2 HSE cis-reporter, Attagene RNA transcription; actives raise or lower the signal
In short: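 Endogenous transcription factor activity in transiently transfected HepG2, read as reporter mRNA by RT-PCR with fluorescent capillary electrophoresis after 24 h. Gain or loss of signal fitted versus DMSO baseline.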

[7] = ATG_MRE_CIS: Attagene CIS-FACTORIAL HepG2 Assay for human Metal Responsive Element (MRE) (AID 2282954); conditions: HepG2 MRE cis-reporter transcription, Attagene multiplex; actives raise or lower the signal
In short: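 Readout: capillary electrophoresis of 6-FAM-labelled, HpaI-digested RT-PCR reporter products. System: HepG2 cells carrying transient multiplexed cis reporters, dosed 24 h. Analysis: bidirectional fit, DMSO baseline.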

[8] = molecular target: Paired box protein Pax-6 (Homo sapiens) (UniProt P26367); experiment: ATG_Pax6_CIS: Attagene CIS-FACTORIAL HepG2 Assay for human Paired Box 6 (PAX6) (AID 2282956); conditions: HepG2 CIS-FACTORIAL PAX6 reporter transcription, RNA readout; actives raise or lower the signal
In short: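 Readout: reporter transcript fluorescence after RT-PCR and capillary electrophoresis. Cells: HepG2, transiently transfected with cis-regulated MRTUs. Exposure 24 h. Gain or loss of signal fitted bidirectionally relative to DMSO.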

[9] = ATG_PXRE_CIS: Attagene CIS-FACTORIAL HepG2 Assay for human Pregnane X Receptor Element (PXRE) (AID 2282957); conditions: HepG2 Attagene CIS-FACTORIAL PXRE reporter, mRNA; actives raise or lower the signal
In short: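 Using HepG2 transfected with multiple reporter transcription units, endogenous factor-driven transcription was scored as reporter mRNA after 24 h exposure.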

[10] = ATG_PPRE_CIS: Attagene CIS-FACTORIAL HepG2 Assay for human Peroxisome Proliferator-activated Response Element (PPRE) (AID 2282958); conditions: HepG2 PPRE cis-element reporter, Attagene transcription factor profiling; actives raise or lower the signal
In short: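 DMSO served as negative control and baseline for bidirectional curve fitting. Signal came from PPRE-regulated reporter mRNA in HepG2 cells, measured 24 h post-dosing by RT-PCR, 6-FAM primer extension and capillary electrophoresis.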

[11] = ATG_RORE_CIS: Attagene CIS-FACTORIAL HepG2 Assay for human RAR-related Orphan Receptor Element (RORE) (AID 2282959); conditions: HepG2 Attagene cis-factorial RORE reporter, mRNA; actives raise or lower the signal
In short: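 Transfect HepG2 with MRTUs; treat 24 h; extract RNA; RT with oligo(dT); PCR with reporter-specific primers; 6-FAM primer extension; HpaI digest 2 h at 37 C; capillary electrophoresis. Fit vs DMSO, bidirectional.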

[12] = molecular target: Transcription factor Sp1 (Homo sapiens) (UniProt P08047); experiment: ATG_Sp1_CIS: Attagene CIS-FACTORIAL HepG2 Assay for human Specificity Protein 1 (Sp1) (AID 2282961); conditions: HepG2 Sp1 cis-reporter transcription, actives raise or lower the signal
In short: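 Chemicals are dosed onto HepG2 cells transfected with multiple cis-promoter reporter constructs, and after 24 h reporter RNA is reverse-transcribed, PCR-amplified and resolved by capillary electrophoresis for fluorescence quantitation; activity is scored up or down against DMSO.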

[13] = ATG_SREBP_CIS: Attagene CIS-FACTORIAL HepG2 Assay for human Sterol Regulatory Element Binding (SREBP) (AID 2282962); conditions: HepG2 Attagene cis-factorial SREBP reporter, mRNA; actives raise or lower the signal
In short: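 Readout: fluorescent reporter-transcript peaks resolved by capillary electrophoresis after RT-PCR. Cells were human HepG2 carrying transfected cis-promoter reporter constructs, dosed for 24 h. Gain or loss of signal was fitted against DMSO controls.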

[14] = molecular target: Signal transducer and activator of transcription 3 (Homo sapiens) (UniProt P40763); experiment: ATG_STAT3_CIS: Attagene CIS-FACTORIAL HepG2 Assay for human Signal Transducer and Activator of Transcription 3 (STAT3) (AID 2282963); conditions: HepG2, Attagene cis-factorial STAT3 reporter transcription; actives raise or lower the signal
In short: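 Uses human liver HepG2 transiently carrying cis-regulated reporter transcription units. Following 24 h dosing, reporter mRNA induction was detected by RT-PCR and capillary electrophoresis, analysed bidirectionally versus DMSO.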

[15] = ATG_TA_CIS: Attagene CIS-FACTORIAL HepG2 Assay for human TA Basal Promoter (AID 2282964); conditions: HepG2 Attagene CIS-factorial TA basal promoter reporter; actives raise or lower the signal
In short: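 Background-control readout: TA basal promoter reporter mRNA, fitted in both directions relative to DMSO. Measured by RT-PCR and capillary electrophoresis 24 hours after treating HepG2 human liver cells transiently carrying multiplexed cis-regulated reporter constructs.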

[16] = ATG_TCF_b_cat_CIS: Attagene CIS-FACTORIAL HepG2 Assay for human T-Cell-Factor with beta-catenin (TCF/b-cat) (AID 2282965); conditions: HepG2 TCF/beta-catenin cis-reporter transcription, actives raise or lower the signal
In short: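 In this cis-format system, transfected HepG2 cells report endogenous transcription factor activity. Readout after 24 h exposure is reporter transcript abundance from RT-PCR and capillary electrophoresis, analysed for gain or loss of signal versus DMSO.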

[17] = molecular target: Hepatocyte nuclear factor 6 (Homo sapiens) (UniProt Q9UBC0); experiment: ATG_HNF6_CIS: Attagene CIS-FACTORIAL HepG2 Assay for human Hepatocyte Nuclear Factor 6 (HNF6) (AID 2282952); conditions: HepG2 Attagene cis-factorial HNF6 reporter transcription; actives raise or lower the signal
In short: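 Using cis-element reporters in HepG2 liver cells, the assay tracks endogenous factor-driven transcription 24 h post-dosing. Signal comes from 6-FAM-labelled, HpaI-digested RT-PCR fragments, with gain or loss scored against DMSO.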

[18] = ATG_Sox_CIS: Attagene CIS-FACTORIAL HepG2 Assay for human SRY-box transcription factor (SOX) (AID 2282960); conditions: HepG2 Attagene cis-factorial SOX reporter, mRNA; actives raise or lower the signal
In short: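 Fluorescence-labelled cDNA fragments from reporter transcripts, sized by CE, give the signal. Cells: HepG2, transiently transfected with cis-regulated reporter units. Exposure 24 h; DMSO negative control; bidirectional curve fitting.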

[19] = ATG_PBREM_CIS: Attagene CIS-FACTORIAL HepG2 Assay for human Phenobarbital-responsive Enhancer Module (PBREM) (AID 2282955); conditions: HepG2 PBREM cis-reporter, Attagene multiplexed transcription; actives raise or lower the signal
In short: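 Multiplexed cis-reporter readout in human hepatoma HepG2 cells; PBREM-regulated transcript quantified after 24 h exposure by fluorescent RT-PCR fragment analysis. Signal changes up or down fitted relative to DMSO.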

Hepatocyte nuclear factor 6 (Homo sapiens), sequence (Q9UBC0 whole entry, looked up, the tested form may be a part): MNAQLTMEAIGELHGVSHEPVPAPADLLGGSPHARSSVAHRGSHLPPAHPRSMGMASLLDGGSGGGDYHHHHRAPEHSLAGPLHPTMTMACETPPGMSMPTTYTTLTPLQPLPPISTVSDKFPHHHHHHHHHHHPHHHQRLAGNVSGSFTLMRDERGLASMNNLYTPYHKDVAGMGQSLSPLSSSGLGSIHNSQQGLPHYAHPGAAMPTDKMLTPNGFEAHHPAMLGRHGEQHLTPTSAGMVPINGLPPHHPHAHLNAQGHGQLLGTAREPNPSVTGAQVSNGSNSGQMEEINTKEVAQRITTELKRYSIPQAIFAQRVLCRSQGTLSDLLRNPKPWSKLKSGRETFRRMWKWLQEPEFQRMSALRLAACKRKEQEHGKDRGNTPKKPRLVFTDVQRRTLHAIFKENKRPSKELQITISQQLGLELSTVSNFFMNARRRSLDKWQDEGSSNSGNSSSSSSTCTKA
Paired box protein Pax-6 (Homo sapiens), sequence (P26367 whole entry, looked up): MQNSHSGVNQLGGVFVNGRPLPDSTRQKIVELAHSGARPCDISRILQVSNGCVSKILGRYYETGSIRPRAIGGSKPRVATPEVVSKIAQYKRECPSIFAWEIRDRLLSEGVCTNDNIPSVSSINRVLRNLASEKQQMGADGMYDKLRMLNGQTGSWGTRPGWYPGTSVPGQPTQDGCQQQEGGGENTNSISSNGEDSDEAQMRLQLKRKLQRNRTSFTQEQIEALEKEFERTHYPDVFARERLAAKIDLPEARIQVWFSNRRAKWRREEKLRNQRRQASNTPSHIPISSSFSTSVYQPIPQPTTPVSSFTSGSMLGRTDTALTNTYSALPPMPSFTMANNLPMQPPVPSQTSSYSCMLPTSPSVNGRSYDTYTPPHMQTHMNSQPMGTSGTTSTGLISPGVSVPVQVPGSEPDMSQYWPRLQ
Heat shock factor protein 1 (Homo sapiens), sequence (Q00613 whole entry, looked up): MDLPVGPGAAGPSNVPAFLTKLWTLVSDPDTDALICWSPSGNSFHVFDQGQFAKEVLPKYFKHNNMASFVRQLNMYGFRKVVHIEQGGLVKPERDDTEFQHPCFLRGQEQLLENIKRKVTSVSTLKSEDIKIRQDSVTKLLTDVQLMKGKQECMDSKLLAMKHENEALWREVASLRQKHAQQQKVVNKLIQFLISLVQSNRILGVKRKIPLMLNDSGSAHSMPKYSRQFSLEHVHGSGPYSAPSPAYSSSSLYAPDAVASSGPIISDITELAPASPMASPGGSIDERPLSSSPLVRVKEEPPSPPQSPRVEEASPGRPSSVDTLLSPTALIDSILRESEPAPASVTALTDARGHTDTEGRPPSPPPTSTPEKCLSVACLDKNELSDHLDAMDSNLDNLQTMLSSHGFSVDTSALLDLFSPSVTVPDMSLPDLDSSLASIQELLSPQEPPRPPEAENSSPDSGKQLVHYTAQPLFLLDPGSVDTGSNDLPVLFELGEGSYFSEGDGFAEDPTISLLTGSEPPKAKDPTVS
Signal transducer and activator of transcription 3 (Homo sapiens), sequence (P40763 whole entry, looked up): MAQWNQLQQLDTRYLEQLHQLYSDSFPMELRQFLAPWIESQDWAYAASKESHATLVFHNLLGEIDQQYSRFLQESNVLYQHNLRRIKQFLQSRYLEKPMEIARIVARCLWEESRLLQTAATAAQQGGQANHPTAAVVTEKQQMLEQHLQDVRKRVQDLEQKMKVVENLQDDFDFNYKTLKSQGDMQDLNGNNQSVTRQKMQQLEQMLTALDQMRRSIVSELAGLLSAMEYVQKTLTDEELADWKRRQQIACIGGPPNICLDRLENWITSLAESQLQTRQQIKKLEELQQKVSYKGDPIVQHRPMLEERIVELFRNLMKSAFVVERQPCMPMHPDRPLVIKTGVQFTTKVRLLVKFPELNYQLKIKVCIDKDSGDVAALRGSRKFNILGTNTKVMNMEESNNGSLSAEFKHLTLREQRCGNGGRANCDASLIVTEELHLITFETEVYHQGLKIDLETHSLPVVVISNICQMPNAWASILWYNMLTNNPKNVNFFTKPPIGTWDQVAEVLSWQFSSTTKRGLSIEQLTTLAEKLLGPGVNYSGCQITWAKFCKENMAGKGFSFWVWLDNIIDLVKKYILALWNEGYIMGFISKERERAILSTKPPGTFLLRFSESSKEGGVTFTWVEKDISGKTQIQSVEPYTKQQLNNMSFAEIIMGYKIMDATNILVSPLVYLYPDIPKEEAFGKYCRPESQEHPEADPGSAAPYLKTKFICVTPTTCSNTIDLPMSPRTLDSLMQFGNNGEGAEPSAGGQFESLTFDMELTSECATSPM
Hypoxia-inducible factor 1-alpha (Homo sapiens), sequence (Q16665 whole entry, looked up): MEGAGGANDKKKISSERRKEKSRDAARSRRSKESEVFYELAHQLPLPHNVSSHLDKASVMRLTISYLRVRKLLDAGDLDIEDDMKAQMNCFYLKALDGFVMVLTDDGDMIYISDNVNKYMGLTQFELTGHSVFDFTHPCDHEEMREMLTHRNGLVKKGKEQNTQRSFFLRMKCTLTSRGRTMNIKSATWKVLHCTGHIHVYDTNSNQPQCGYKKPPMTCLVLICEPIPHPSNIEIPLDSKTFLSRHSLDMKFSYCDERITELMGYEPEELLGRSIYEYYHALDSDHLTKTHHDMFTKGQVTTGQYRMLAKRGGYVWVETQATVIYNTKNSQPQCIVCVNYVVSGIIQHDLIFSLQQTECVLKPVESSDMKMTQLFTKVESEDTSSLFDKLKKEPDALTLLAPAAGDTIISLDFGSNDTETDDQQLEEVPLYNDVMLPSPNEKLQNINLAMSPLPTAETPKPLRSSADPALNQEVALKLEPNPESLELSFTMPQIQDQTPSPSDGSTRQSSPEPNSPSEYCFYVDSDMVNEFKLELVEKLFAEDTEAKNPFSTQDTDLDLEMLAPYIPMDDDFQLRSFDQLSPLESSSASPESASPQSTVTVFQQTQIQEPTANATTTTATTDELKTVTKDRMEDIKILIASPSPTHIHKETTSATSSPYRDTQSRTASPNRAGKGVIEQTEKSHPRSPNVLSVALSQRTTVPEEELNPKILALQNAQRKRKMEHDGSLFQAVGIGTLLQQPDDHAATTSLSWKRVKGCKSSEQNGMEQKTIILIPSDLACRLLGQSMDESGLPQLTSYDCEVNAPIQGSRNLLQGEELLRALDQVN
Transcription factor Sp1 (Homo sapiens), sequence (P08047 whole entry, looked up): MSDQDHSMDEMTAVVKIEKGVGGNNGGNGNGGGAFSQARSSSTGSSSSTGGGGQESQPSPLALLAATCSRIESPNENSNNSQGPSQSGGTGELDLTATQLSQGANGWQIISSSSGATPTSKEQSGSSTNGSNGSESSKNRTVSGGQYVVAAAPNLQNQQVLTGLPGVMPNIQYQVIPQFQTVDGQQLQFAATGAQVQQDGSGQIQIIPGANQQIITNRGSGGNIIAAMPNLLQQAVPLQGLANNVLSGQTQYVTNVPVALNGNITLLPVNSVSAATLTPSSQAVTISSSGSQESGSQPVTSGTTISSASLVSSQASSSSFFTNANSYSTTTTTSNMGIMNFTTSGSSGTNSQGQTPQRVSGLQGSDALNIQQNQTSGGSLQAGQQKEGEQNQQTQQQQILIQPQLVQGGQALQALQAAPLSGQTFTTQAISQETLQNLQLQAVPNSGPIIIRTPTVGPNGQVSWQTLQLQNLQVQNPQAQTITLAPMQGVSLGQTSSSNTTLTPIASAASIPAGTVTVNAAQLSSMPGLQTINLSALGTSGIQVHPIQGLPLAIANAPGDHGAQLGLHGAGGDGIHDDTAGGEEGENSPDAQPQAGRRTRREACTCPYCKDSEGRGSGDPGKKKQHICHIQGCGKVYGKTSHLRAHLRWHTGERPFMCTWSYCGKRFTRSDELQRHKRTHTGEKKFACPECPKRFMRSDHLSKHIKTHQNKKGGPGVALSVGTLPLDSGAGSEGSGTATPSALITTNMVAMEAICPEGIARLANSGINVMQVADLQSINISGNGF

Structure (SMILES) | outcome [1] | outcome [2] | outcome [3] | outcome [4] | outcome [5] | outcome [6] | outcome [7] | outcome [8] | outcome [9] | outcome [10] | outcome [11] | outcome [12] | outcome [13] | outcome [14] | outcome [15] | outcome [16] | outcome [17] | outcome [18] | AC50 [9] | outcome [19]
COC(=O)OC | inactive | inactive | inactive | inactive | inactive | inactive | inactive | inactive | inactive | inactive | inactive | inactive | inactive | inactive | inactive | inactive | – | – | – | –
C=C[C@@H](C)CCC=C(C)C | inactive | inactive | inactive | inactive | inactive | inactive | inactive | inactive | – | inactive | inactive | inactive | inactive | inactive | inactive | inactive | inactive | inactive | – | –
Cc1cccc(C)c1[N+](=O)[O-] | inactive | inactive | inactive | inactive | inactive | inactive | inactive | inactive | inactive | – | inactive | inactive | inactive | inactive | inactive | inactive | inactive | inactive | – | –
Cc1ccccc1C=O | inactive | inactive | inactive | inactive | inactive | – | inactive | inactive | – | inactive | inactive | inactive | inactive | inactive | inactive | inactive | inactive | inactive | 38.2 µM (active) | –
COc1ccc(O)cc1 | inactive | inactive | inactive | inactive | inactive | inactive | inactive | inactive | – | inactive | – | inactive | inactive | inactive | inactive | inactive | – | inactive | 57.5 µM (active) | –
Cc1ccc2ccccc2n1 | inactive | inactive | inactive | inactive | inactive | – | inactive | inactive | – | inactive | inactive | inactive | inactive | inactive | inactive | inactive | inactive | inactive | 58.9 µM (active) | inactive
CCCCN | inactive | inactive | inactive | inactive | inactive | – | inactive | inactive | inactive | inactive | inactive | inactive | inactive | inactive | inactive | inactive | inactive | inactive | – | inactive

Source: PubChem BioAssay (EPA / NIEHS)
